Compounds with a hit are over-represented: about 21% of the library has one in this group of screens.
CHX counter: counter-screen hit for Shiga toxin inhibitors, cycloheximide; 300,000 compounds, 12% hits; max response, %; cell reporter, cycloheximide protein synthesis inhibition counterscreen; in the data active means max response mostly above about 13%, no sharp cut-off; inactive means mostly below about 14%; further: read at 38.3 µM for the half of the compounds with a filed dose; 0% is about no effect
NS1 inh: blocks influenza NS1 protein function; 270,000 compounds, 0.4% hits; AID 2326; Potency, µM (top dose mostly 46.1 µM), inactives show at the highest dose activity, positive = more growth; further: potency means the concentration at half of the fitted maximal effect; actives are rising curves; nearly all actives have a fitted effect of over 50% in size
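A cell-based growth assay was used: compounds that relieve NS1-induced slow growth of budding yeast raise OD600. Assay medium was yeast nitrogen base with ammonium sulphate and -URA supplement, pH 6.0, with 2% galactose.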
Shiga inhibitor: blocks Shiga toxin action in Vero cells. 290,000 compounds, 9.2% hits. inhibition, % at 38.7 µM. Vero cells, Shiga toxin protein synthesis inhibition reporter; in the data active means inhibition mostly above about 28%, no sharp cut-off; inactive means mostly below about 43%; further: 0% is about no effect
Pf growth 96h: inhibits malaria parasite growth, 96 h. P. falciparum luciferase reporter growth, 96 h. 320,000 compounds, 6.9% hits. Potency, µM (highest dose often 28.7 µM), without a hit: at the top dose activity change, negative = inhibition, actives largely listed as inhibitors; active means well fitted inhibition curve with a large enough effect; inconclusive means small, poorly fitted or top-dose-only effect, or another doubt; inactive means no such curve, though single readings can be large or run the other way; further: potency means the concentration at half of the fitted maximal effect; on the % scale 0 is the no-effect control and ±100 the full control effect
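96 h incubation, 37 C, 5% CO2, of luciferase-reporter P. falciparum-infected RBCs (2% hematocrit, 0.05% parasitemia final) with test compounds; endpoint luminescence.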
SARS PLpro yeast: SARS-CoV PLP inhibition in yeast. S. cerevisiae expressing SARS-CoV PLpro, growth rescue. Potency, µM (titrated, usually from 32.9 µM), inactives show at the top dose activity, positive = growth rescue, actives largely listed as activators. 330,000 compounds, 0.19% hits; further: potency means the concentration at half of the fitted maximal effect; 0% is about no effect; nearly all actives have a fitted effect of over 55% in size
Pf growth 48h: inhibits P. falciparum growth in the first generation, 48 h; AID 504832; 310,000 compounds, 5.9% hits; P. falciparum luciferase growth in erythrocytes, 48 h; Potency, µM (top dose mostly 28.7 µM), inactives show top-dose activity change, negative = inhibition, most hits filed as inhibitors; active means well fitted inhibition curve with a large enough effect; inconclusive means small, poorly fitted or top-dose-only effect, or another doubt; inactive means no such curve, though single readings can be large or run the other way; further: potency means the concentration at half of the fitted maximal effect; on the % scale 0 is the no-effect control and ±100 the full control effect
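Read-out is firefly luciferase luminescence from an integrated reporter in P. falciparum, so falling signal marks reduced parasite growth. Infected erythrocytes were at 2% hematocrit and 0.1% parasitemia (final) in Albumax-supplemented RPMI 1640.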
* = called active by the depositor; ? = inconclusive; nt = not tested or not shown. Unless noted, the call rests on the fitted dose curve.

SMILES	CHX counter	NS1 inh	Shiga inhibitor	Pf growth 96h	SARS PLpro yeast	Pf growth 48h
COc1ccc(-c2cc(-c3ccccc3)n3ncnc3n2)cc1	-2	-10%	-15	0%	-9%	-15%
CCN1C(=O)C(NC(C)=O)c2cc(OC)ccc21 (stereo unspecified)	-5	14%	-12	20%	-1%	15%
CCC(=O)Nc1ccc(C(=O)Nc2ccc3c(c2)OCO3)cc1	15	-8%	6	?	-1%	21%
CC1CCN(CCOc2ccc(Cl)c(Cl)c2)CC1	3	11%	27	7%	-27%	1%
COc1ccc(C(=O)NC(C)CCc2ccccc2)cc1 (stereo unspecified)	19*	-10%	nt	0%	-1%	7%
O=C(COc1coc(CN2CCc3ccccc3C2)cc1=O)Nc1ccc([N+](=O)[O-])cc1	nt	nt	nt	?	-7%	?
O=Cc1ccc(-c2ccccc2C(=O)O)o1	-3	0%	17	1%	0%	16%
CCn1c(SCC(O)c2ccccc2)nnc1-c1ccccc1 (stereo unspecified)	39*	5%	28*	20%	0%	24%
Cc1nn(-c2ccccc2)c(C)c1Cc1ccc(O)cc1	26*	-10%	77*	47%	-5%	43%
CC(C)(C)NCC(O)COc1ccccc1C1CCCC1 (stereo unspecified)	nt	nt	nt	5.2µM*	nt	2.6µM*
CN(CC(=O)Nc1ccccc1Cl)C(=O)COC(=O)c1ccc(-c2ccc(O)cc2)cc1	nt	nt	nt	nt	4%	nt
CC(=O)NCCc1ccc(S(=O)(=O)N2CCN(c3nc(-c4ccccc4)c(C)s3)CC2)cc1	-4	7%	-4	4.1µM*	-1%	3.7µM*
CCOC(=O)c1c(N)sc(C)c1-c1ccccc1	6	nt	3	nt	nt	nt
O=C(CCS(=O)(=O)c1ccccc1)Nc1ccc(S(=O)(=O)Nc2nccs2)cc1	nt	nt	nt	nt	2%	nt
CCOC(=O)Cc1nnc(Nc2cc(C)ccc2C)c2ccccc12	-2	11%	6	-22%	2%	-12%
CCc1ccc(OCC(=O)O/N=C(\N)c2ccncc2)c(Br)c1	46*	-23%	85*	7.4µM*	-14%	179%
CC(C)c1ccc(-n2nc3ccc(N)cc3n2)cc1	68*	2%	77*	?	-2%	-4%
O=C(Cc1ccc(Cl)cc1)Nc1ccc(CN2CCCCC2)cc1	-2	3%	5	12µM*	1%	?
CC(=O)Nc1ccc(-n2nnnc2SCC(=O)NCc2cccs2)cc1	-5	1%	3	5%	-1%	-7%
CC(=NCCCn1ccnc1)c1c(O)n(C)c(=O)n(C)c1=O	1	0%	1	10µM*	-3%	27%
Cc1ccc(NC(=O)CSc2nnc(-c3ccncc3)n2C)cc1S(=O)(=O)N1CCOCC1	1	nt	-7	?	0%	?
CCc1ccc(OCc2ccc(C(=O)NCc3ccccn3)o2)cc1	32*	-33%	19	10µM*	-13%	?
CCCN(CC(=O)Nc1ccccc1OC)C(=O)c1ccc2c(c1)NC(=O)C(C)S2 (stereo unspecified)	nt	nt	nt	?	1%	10µM*
Cc1nn(CC(=O)N2CCCc3ccccc32)c(C)c1[N+](=O)[O-]	28*	-2%	31	?	0%	30%
Cc1cccc(NS(=O)(=O)c2cc(C(=O)N3CCCCCC3)ccc2C)c1	1	5%	-12	?	-4%	?
Cc1c(C(=O)N2CCN(c3ccc(F)cc3)CC2)sc2ncnc(N3CCN(c4ccccn4)CC3)c12	-2	-50%	-3	12%	2%	10µM*
CC(=O)NCCCNS(=O)(=O)c1ccc(C)cc1	-2	4%	2	?	0%	47%
Cc1cc(C)cc(C(=O)Nc2nnc(SCC(=O)NCC3CCCO3)s2)c1 (stereo unspecified)	-1	-15%	-8	34%	0%	6%

Bioassay records (PubChem BioAssay)
